# “And” between values parts separate entries of the source, which are not always exact repeats. Equal values may be shown once. The source made the active and inactive calls.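 How the source made its calls, unless noted: active means compounds whose cell count with miR-34 switched on is under 0.7 times the count with it off; inactive means the rest.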
# Experiments:
# [1] = sensitizers of A549 cells to miR-34 induction, primary screen, imaging, A549 dox-inducible miR-34, nuclei and caspase counts (AID 1347080); conditions: A549 miR-34 inducible, Hoechst nuclei count, 48 h
# [2] = survival rescue of mitochondrial mutant cells in low glucose, primary screen, MELAS cybrids, Rieske KO mouse fibroblasts, CellTiter-Glo (AID 1508586;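 active means mean z-score across replicates of 1.96 or higher in either the MELAS or the Rieske mutant cell line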;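 further: z relative to plate mean and SD of compound and empty wells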)
# [3] = target: NAD(+) hydrolase SARM1 (Homo sapiens) (UniProt Q6SZW1); assay: SARM1 TIR NADase inhibitors, cell lysate, NAD-Glo luminescence (AID 1508614;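 active means compound whose remaining NAD level is above about 45 nM, limit read from the data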); conditions: SAM-TIR HEK293T lysate NADase, at 1 µM, stronger effect = higher value
# [4] = viability rescue of complex I mutant cybrids, primary screen, cell-based, galactose medium, ATP luminescence (AID 1645843;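 active means z-score of at least 1.8 in each of two replicates, scored against plate mean and spread of sample wells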;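 further: positive z means more ATP and so rescue of galactose-driven cybrid death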); conditions: complex I mutant cybrid cells, 72 h, stronger effect = higher value
# [5] = target: Mitogen-activated protein kinase 7 (Homo sapiens) (UniProt Q13164); assay: ERK5 transactivation activators in reporter cells, primary screen, cell-based, HTS (AID 1508626;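 active means luciferase signal above three times the same-plate solvent-only control wells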;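 further: luciferase driven by Gal4-ERK5 fusion binding five Gal4 sites before minimal TATA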); conditions: HeLa Gal4-ERK5 transactivation, 18 h, at 5 µM, stronger effect = higher value
# [6] = LFS_MB_P medulloblastoma growth inhibition, cell-based, chromothripsis tumors, cisplatin or BGB combos (AID 1671449; in the data active means inhibition above about 80%;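 further: cells exposed for 96 hours; 0% = vehicle DMSO and 100% = killing by high DMSO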); conditions: LFS_MB_P medulloblastoma cells
# [7] = HDN33 neuroblastoma growth inhibition, cell-based, chromothripsis tumors, cisplatin or BGB combos (AID 1671450; in the data active means inhibition above about 80%;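 further: cells exposed to compound for four days; 0% = vehicle DMSO and 100% = cell killing by high DMSO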); conditions: HDN33 neuroblastoma cells, stronger effect = higher value
# [8] = ICB984 medulloblastoma cell growth inhibition, synergistic combos for chromothripsis tumors, cisplatin or BGB combos (AID 1671451; call rule not given here;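 further: cells exposed for 96 hours before readout; 0% = vehicle DMSO and 100% = killing by high DMSO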); conditions: ICB984 medulloblastoma cells, drug combinations, stronger effect = higher value
# [9] = LFS_MB_1R medulloblastoma cell growth inhibition, synergistic combos for chromothripsis tumors, cisplatin or BGB combos (AID 1671452; in the data active means inhibition above about 80%;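 further: cells exposed for 96 hours before readout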); conditions: LFS_MB_1R medulloblastoma cells, stronger effect = higher value
# [10] = HTB85 osteosarcoma cell growth inhibition, synergistic combos for chromothripsis tumors, BGB or cisplatin IC20 combos (AID 1671453; in the data active means inhibition above about 80%;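 further: cells exposed for 96 hours before readout; 0% = vehicle DMSO and 100% = high DMSO killing control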); conditions: HTB85 osteosarcoma cells, drug combinations, stronger effect = higher value
# [11] = CRL2098 osteosarcoma cell growth inhibition, synergistic combos for chromothripsis tumors, BGB or cisplatin IC20 combos (AID 1671454; in the data active means inhibition above about 80%;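 further: cells exposed for 96 h before readout; 0% = vehicle DMSO and 100% = killing by high DMSO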); conditions: CRL2098 osteosarcoma cells, drug combinations, stronger effect = higher value
# [12] = HD-MB03 medulloblastoma cell growth inhibition, synergistic combos for chromothripsis tumors, BGB or cisplatin IC20 combos (AID 1671455; in the data active means inhibition above about 83%;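 further: 0% = vehicle DMSO and 100% = high DMSO as cytotoxic control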); conditions: HD-MB03 medulloblastoma cells, stronger effect = higher value
# [13] = stronger effect = lower value, cell number ratio, induced over uninduced
# [14] = measured here: relative caspase fold change +Dox/-Dox
# [15] = measured here: total cells with miR-34 induction, stronger effect = lower value
# [16] = measured here: total cells without miR-34 induction
# [17] = MELAS cybrid survival, CellTiter-Glo 48 h, stronger effect = higher value
# [18] = Rieske KO mouse fibroblast survival, CellTiter-Glo 72 h
# [19] = measured here: combination with BGB IC40, at 0.05 µM
# Chain of NAD(+) hydrolase SARM1 (Homo sapiens) (Q6SZW1 whole entry, looked up): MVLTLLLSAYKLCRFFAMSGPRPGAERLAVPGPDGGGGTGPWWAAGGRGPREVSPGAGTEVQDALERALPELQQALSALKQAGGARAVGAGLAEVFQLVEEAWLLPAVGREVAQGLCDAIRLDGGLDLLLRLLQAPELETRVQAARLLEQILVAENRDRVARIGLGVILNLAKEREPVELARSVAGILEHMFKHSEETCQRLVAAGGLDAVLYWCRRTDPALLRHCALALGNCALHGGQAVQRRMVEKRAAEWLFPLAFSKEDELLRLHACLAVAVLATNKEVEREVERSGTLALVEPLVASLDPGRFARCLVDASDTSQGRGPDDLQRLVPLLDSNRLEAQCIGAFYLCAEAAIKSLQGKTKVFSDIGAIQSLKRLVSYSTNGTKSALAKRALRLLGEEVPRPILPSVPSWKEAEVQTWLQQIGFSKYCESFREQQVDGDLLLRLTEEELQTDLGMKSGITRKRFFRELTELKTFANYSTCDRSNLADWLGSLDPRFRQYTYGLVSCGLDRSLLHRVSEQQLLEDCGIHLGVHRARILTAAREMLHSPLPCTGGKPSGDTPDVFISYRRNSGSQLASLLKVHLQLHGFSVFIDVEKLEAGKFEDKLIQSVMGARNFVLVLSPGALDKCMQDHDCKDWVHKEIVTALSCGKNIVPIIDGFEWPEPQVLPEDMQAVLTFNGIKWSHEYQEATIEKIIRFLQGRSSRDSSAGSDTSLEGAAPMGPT
# Chain of Mitogen-activated protein kinase 7 (Homo sapiens) (Q13164 whole entry, looked up, the tested form may be a part): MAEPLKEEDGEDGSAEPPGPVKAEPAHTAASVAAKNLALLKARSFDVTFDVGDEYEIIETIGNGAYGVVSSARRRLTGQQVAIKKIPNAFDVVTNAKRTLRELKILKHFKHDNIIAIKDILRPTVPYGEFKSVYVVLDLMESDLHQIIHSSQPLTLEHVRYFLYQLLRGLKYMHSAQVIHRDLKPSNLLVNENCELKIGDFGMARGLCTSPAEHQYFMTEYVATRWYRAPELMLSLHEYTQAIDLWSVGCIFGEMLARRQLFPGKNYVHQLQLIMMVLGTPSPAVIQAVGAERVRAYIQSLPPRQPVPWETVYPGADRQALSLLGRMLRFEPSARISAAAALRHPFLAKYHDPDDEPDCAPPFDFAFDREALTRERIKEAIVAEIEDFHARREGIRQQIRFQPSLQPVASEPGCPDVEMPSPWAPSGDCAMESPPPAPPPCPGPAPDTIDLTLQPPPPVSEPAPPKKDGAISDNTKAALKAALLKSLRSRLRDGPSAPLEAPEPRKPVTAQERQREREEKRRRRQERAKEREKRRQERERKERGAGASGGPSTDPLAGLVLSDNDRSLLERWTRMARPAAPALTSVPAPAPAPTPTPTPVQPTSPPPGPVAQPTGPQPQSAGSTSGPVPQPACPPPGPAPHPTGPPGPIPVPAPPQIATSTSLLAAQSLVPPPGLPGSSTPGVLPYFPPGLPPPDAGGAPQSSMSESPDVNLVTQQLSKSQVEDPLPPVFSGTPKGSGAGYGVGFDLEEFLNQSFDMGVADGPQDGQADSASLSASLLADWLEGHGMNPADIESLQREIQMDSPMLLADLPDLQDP
structure (smiles),measurement,setting,value
CC(=O)Nc1ccc(CC(=O)O)cc1,fold change,[1]; [13],0.951 (inactive)
same,fold change,[1]; [14],1.68
same,cell count,[1]; [15],9700
same,cell count,[1]; [16],10200
same,z-score,[2]; [17],-0.406 (inactive)
same,z-score,[2]; [18],-0.418
same,remaining NAD,[3],10 nM (inactive)
same,z-score,[4],0.87 (inactive)
CC(C)NCC(O)c1ccc2ccccc2c1 (stereo unspecified),fold change,[1]; [13],0.951 (inactive) and 0.938 (inactive) and 0.885 (inactive)
same,fold change,[1]; [14],0.594 and 1.29 and 1.16
same,cell count,[1]; [15],8750 and 8620 and 9710
same,cell count,[1]; [16],9200 and 11000
same,z-score,[2]; [17],0.654 (inactive) and -0.419 (inactive)
same,z-score,[2]; [18],-0.347 and -0.52
same,remaining NAD,[3],10 nM (inactive)
same,luciferase signal,[5],36 AU (inactive)
same,z-score,[4],0.85 (inactive) and 0.48 (inactive)
O=C(O)P(=O)(O)O,fold change,[1]; [13],0.897 (inactive) and 0.894 (inactive)
same,fold change,[1]; [14],0.852 and 3.28
same,cell count,[1]; [15],8080 and 11700
same,cell count,[1]; [16],9010 and 13100
same,z-score,[2]; [17],-0.331 (inactive)
same,z-score,[2]; [18],-0.123
same,remaining NAD,[3],10 nM (inactive)
same,luciferase signal,[5],16 AU (inactive)
same,inhibition,"[6]; at 0.5 µM, stronger effect = higher value",-17.5% (inactive)
same,inhibition,"[6]; measured here: combination with BGB IC20, at 0.005 µM",-17.5%
same,inhibition,"[6]; measured here: combination with BGB IC40, at 0.005 µM",-19.7%
same,inhibition,[6]; [19],-16.3%
same,inhibition,"[6]; measured here: combination with cisplatin, at 0.5 µM, stronger effect = higher value",-28.3%
same,inhibition,"[6]; measured here: combination with cisplatin, at 5 µM, stronger effect = higher value",-12.6%
same,inhibition,"[7]; BGB combo, at 5 µM",-58%
same,inhibition,[7]; at 0.5 µM,-36.9% (inactive)
same,inhibition,"[7]; cisplatin combo, at 5 µM",-60.9%
same,inhibition,"[7]; measured here: with BGB IC20 combination, at 0.5 µM",-38.1%
same,inhibition,"[7]; measured here: with cisplatin IC20 combination, at 0.5 µM",-23.4%
same,inhibition,"[7]; single agent, at 5 µM",-52.1%
same,inhibition,"[8]; BGB IC20 combo, at 0.005 µM",-19.7%
same,inhibition,"[8]; BGB IC40 combo, at 0.005 µM",-25.3%
same,inhibition,"[8]; BGB IC40 combo, at 0.05 µM",-29.6%
same,inhibition,[8]; at 0.5 µM,-22.4% (inactive)
same,inhibition,"[8]; cisplatin combo, at 0.05 µM",-29.6%
same,inhibition,"[8]; cisplatin combo, at 0.5 µM",-36.7%
same,inhibition,"[8]; cisplatin combo, at 5 µM",-14%
same,inhibition,"[8]; measured here: 5 uM single agent, at 5 µM",-14.5%
same,inhibition,[9]; at 0.5 µM,-51.1% (inactive)
same,inhibition,[9]; [19],-50.8%
same,inhibition,"[9]; measured here: combination with cisplatin, at 0.5 µM",-81.2%
same,inhibition,"[9]; measured here: combination with cisplatin, at 5 µM",-40.9%
same,inhibition,[10]; at 0.5 µM,-23.4% (inactive)
same,inhibition,"[10]; measured here: with BGB IC20, at 0.5 µM",-66.1%
same,inhibition,"[10]; measured here: with BGB IC20, at 5 µM",-35%
same,inhibition,"[10]; measured here: with cisplatin IC20, at 0.5 µM",20.5%
same,inhibition,"[10]; measured here: with cisplatin IC20, at 5 µM",-22.8%
same,inhibition,"[10]; single agent, at 5 µM",-25.8%
same,inhibition,[11]; at 0.5 µM,-107% (inactive)
same,inhibition,"[11]; measured here: combination with BGB at IC20, at 0.5 µM",-77.3%
same,inhibition,"[11]; measured here: combination with cisplatin at IC20, at 0.5 µM",-148%
same,inhibition,[12]; at 0.5 µM,-14.1% (inactive)
same,inhibition,"[12]; measured here: combo with BGB at IC20, at 0.5 µM",-16%
same,inhibition,"[12]; measured here: combo with cisplatin at IC20, at 0.5 µM",-17.1%

# Source: PubChem BioAssay
